Test results reported in PubChem BioAssay (NCATS).

These compounds were tested against Glucocorticoid receptor (Homo sapiens) (UniProt P04150) (assay: GR-GFP Redistribution (AID 450)). Conditions: U2OS GR-GFP nuclear translocation, laser cytometry, 2 h; series mostly up to 20.6 µM;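 active = compounds whose dose series gives a full or clear partial fitted curve of increased nuclear translocation; inconclusive = weak partial curve or effect only at the top dose; inactive = no dose-dependent translocation response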.
Potency is the fitted concentration of half-maximal effect.

Chain of Glucocorticoid receptor (Homo sapiens) (P04150 whole entry, looked up): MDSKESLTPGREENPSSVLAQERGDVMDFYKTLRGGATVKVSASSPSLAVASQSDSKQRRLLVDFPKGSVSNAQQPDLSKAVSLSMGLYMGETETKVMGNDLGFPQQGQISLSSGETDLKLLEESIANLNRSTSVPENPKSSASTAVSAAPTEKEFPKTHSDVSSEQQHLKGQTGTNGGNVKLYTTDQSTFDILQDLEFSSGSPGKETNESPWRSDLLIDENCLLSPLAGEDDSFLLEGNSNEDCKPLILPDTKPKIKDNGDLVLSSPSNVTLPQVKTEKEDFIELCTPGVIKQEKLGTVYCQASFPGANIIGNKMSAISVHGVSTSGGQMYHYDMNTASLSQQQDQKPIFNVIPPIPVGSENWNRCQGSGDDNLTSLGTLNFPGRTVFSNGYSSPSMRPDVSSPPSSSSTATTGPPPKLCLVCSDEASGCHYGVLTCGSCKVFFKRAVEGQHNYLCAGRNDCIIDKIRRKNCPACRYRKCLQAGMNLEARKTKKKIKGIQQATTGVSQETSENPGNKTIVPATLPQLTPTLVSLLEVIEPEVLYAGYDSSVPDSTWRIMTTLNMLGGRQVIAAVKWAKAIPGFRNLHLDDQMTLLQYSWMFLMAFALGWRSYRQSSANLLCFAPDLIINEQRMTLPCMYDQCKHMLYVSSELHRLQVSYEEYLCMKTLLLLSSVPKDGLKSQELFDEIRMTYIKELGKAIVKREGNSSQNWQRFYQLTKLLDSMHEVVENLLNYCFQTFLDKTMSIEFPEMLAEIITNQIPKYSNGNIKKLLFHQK

Potency, inactive:
OCCOCCNc1ncnc2c1cnn2-c1ccc(Cl)cc1 > 20.6 µM
Cn1c(=O)[nH]c(=O)c2c1nc(N1CCN(c3cccc(Cl)c3)CC1)n2CCCc1ccccc1 > 20.6 µM
COc1cc(C2CC(C(F)(F)F)n3ncc(C(=O)O)c3N2)cc(OC)c1OC (stereo not given) > 20.6 µM
C=CCN=C(NC#N)SCCc1ccccc1 > 20.6 µM
CCOC(=O)C1CSc2[nH]c(=O)sc2C1c1ccccc1 (stereo not given) > 20.6 µM
Cn1c(=O)n(Cc2ccccc2)c(=O)c2c1nc(NCC1CCCO1)n2Cc1ccccc1 (stereo not given) > 20.6 µM
Cc1c(C(Nc2ccccn2)c2ccccc2)c(=O)n(-c2ccccc2)n1C (stereo not given) > 20.6 µM
O=C(c1ccco1)N1CCN(c2ncnc3c2[nH]c2ccccc23)CC1 > 20.6 µM
Cc1ccc2cc(CNC(C)(C)C)c(=O)[nH]c2c1 > 20.6 µM
CN=c1sc2ccccc2n1CC(O)COCc1ccco1 (stereo not given) > 20.6 µM
COC(=O)C1C(=O)NCC1c1ccccc1 (stereo not given) > 20.6 µM
C=CCOC(=O)C1=C(C)NC(SCC(=O)Nc2ccc(C)c(Cl)c2)=C(C#N)C1c1ccco1 (stereo not given) > 20.6 µM
CC(O)CNc1nc2c(c(=O)n(C)c(=O)n2C)n1Cc1cccc(C(F)(F)F)c1 (stereo not given) > 20.6 µM
CC(NC(=O)OCc1ccccc1)C(=O)OCN1C(=O)c2ccccc2C1=O (stereo not given) > 20.6 µM
CC(=O)N1CC=C2C(C#N)=C(N)C(C#N)(C#N)[C@H](c3ccoc3)[C@H]2C1 > 20.6 µM
